PubChem BioAssay (EPA / NIEHS)
Results filed as inconclusive are left out. Activity calls are given as the source filed them. Rule for the calls: active = hit-call score of the fitted dose curve at least 0.9, where 1 is the maximum; inconclusive = response in the unintended direction; inactive = score below 0.9.

Tested on: not listed separately
Experiment: TOX21_p53_BLA_p5_viability: Viability Assessment in the Tox21 HCT-116 p53 Agonism Beta-lactamase Assay, Phase 5 (AID 2283600)
Procedure, shortened: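 Compounds, pinned from DMSO at 217-fold dilution, were left on the cells for 16 h. The viability endpoint was ATP content measured by CellTiter-Glo luminescence, where falling signal reflects cytotoxicity.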
For `CSc1nc2cc(Oc3cccc(Cl)c3Cl)c(Cl)cc2[nH]1`, the outcome was “inactive”. For `Cc1c(C)n(CCN(C)C)c2ccc(C(=O)OCCN(C)C)cc12`, the outcome was “inactive”. With `C/C(=C(\CCOC(=O)c1ccccc1)SS/C(CCOC(=O)c1ccccc1)=C(/C)N(C=O)Cc1cnc(C)nc1N)N(C=O)Cc1cnc(C)nc1N` the outcome was “inactive”. In the case of `Cc1cc(N)c2ccccc2[n+]1CCCCCCCCCC[n+]1c(C)cc(N)c2ccccc21`, the outcome is reported as “inactive”. With `NC(=O)NS(=O)(=O)c1ccc(N)cc1` the outcome was “inactive”. With `C=C1CC[C@H](O)C/C1=C/C=C1\CCC[C@]2(C)[C@@H]([C@H](C)CCCC(C)(C)O)CC[C@@H]12` the AC50 was 13.1 µM (active). With `O=C1NCN(c2ccccc2)C12CCN(CCCC(c1ccc(F)cc1)c1ccc(F)cc1)CC2` the AC50 was 35.1 µM (active). For `CCC(C)(C)c1ccc(CC(C)CN2C[C@@H](C)O[C@@H](C)C2)cc1` (stereo partly drawn), the outcome was “inactive”. With `C=C(Nc1ccc(OCC)cc1)Nc1ccc(OCC)cc1` the outcome was “inactive”. For `Cc1ccc(O)c(O)c1`, the AC50 was 42 µM (active). For `COc1cc2c(cc1OC)C(=O)C(CC1CCN(Cc3ccccc3)CC1)C2` (stereo not drawn), the outcome was “inactive”. For `CC(C)(C)NCC(O)CSc1nc(-c2ccc(C(N)=O)s2)cs1` (stereo not drawn), the outcome was “inactive”. For `Oc1ccc(Cl)c2cccnc12`, the outcome was “inactive”. For `Cc1cc2nc(N)sc2cc1C`, the outcome was “inactive”. For `CCOc1ccc2nc3cc(N)ccc3c(N)c2c1`, the outcome was “inactive”. With `Cc1cc2c(C(C)C)c(O)c(O)c(C=O)c2c(O)c1-c1c(C)cc2c(C(C)C)c(O)c(O)c(C=O)c2c1O` the AC50 was 10.2 µM (active). In the case of `CC[C@@H](CO)NCCN[C@@H](CC)CO`, the outcome is reported as “inactive”. For `CO[Si](CCCNc1ccccc1)(OC)OC`, the outcome was “inactive”. With `CCCCCCCC[P+](CCCCCCCC)(CCCCCCCC)CCCCCCCC` the AC50 was 13.6 µM (active). In the case of `Nc1cnn([C@@H]2O[C@H](CO)[C@@H](O)[C@H]2O)c(=O)n1`, the outcome is reported as “inactive”. For `O=C(O)c1cc(-c2ccccc2)nc2ccccc12`, the outcome was “inactive”. With `CC(=O)OC(OC(C)=O)c1ccc([N+](=O)[O-])o1` the AC50 was 88 µM (active). With `O=[N+]([O-])c1ccc(O)c2ncccc12` the outcome was “inactive”. For `COC(=O)C1=C(C)NC(C)=C(C(=O)OCCCN2CCC(c3ccccc3)(c3ccccc3)CC2)C1c1cccc([N+](=O)[O-])c1` (stereo not drawn), the AC50 was 37.4 µM (active). For `CCCOc1ccccc1-c1nc2n[nH]nc2c(=O)[nH]1`, the outcome was “inactive”. For `Cn1c(O)c(N=NC(N)=S)c2ccccc21`, the outcome was “inactive”. With `CCC(=O)O[C@]1(C(=O)SCF)[C@H](C)C[C@H]2[C@@H]3C[C@H](F)C4=CC(=O)C=C[C@]4(C)[C@@]3(F)[C@@H](O)C[C@@]21C` the outcome was “inactive”. In the case of `C[C@@H](NCCCc1cccc(C(F)(F)F)c1)c1cccc2ccccc12`, the outcome is reported as “inactive”. In the case of `OCCN1CCN(CCCN2c3ccccc3Sc3ccc(Cl)cc32)CC1`, the outcome is reported as “inactive”. For `CCCCCCCCCCCCCC[N+](C)(C)Cc1ccccc1`, the outcome was “inactive”. With `CN1C(=O)OC(C)(C)C1=O` the outcome was “inactive”. In the case of `Cc1ccc(-n2nc(C(C)(C)C)cc2NC(=O)Nc2ccc(OCCN3CCOCC3)c3ccccc23)cc1`, the outcome is reported as “inactive”. For `CN(Cc1cc(Br)cc(Br)c1N)C1CCCCC1`, the outcome was “inactive”. With `COc1c(Br)cc(Br)c(C)c1Br` the outcome was “inactive”. With `Nc1nc(Cl)nc2c1ncn2[C@@H]1O[C@H](CO)[C@@H](O)[C@@H]1F` the outcome was “inactive”. In the case of `NC(=O)C(=O)NN=Cc1ccc([N+](=O)[O-])o1`, the outcome is reported as “inactive”. In the case of `CCCCN(CCCC)c1ccc(C(=O)c2ccccc2C(=O)O)c(O)c1`, the AC50 is reported as 20.3 µM (active). With `Nc1[nH]c(=O)ncc1F` the outcome was “inactive”. For `Clc1ccc(COC(Cn2ccnc2)c2ccc(Cl)cc2Cl)c(Cl)c1` (stereo not drawn), the outcome was “inactive”.

Target: Cellular tumor antigen p53 (Homo sapiens) (UniProt P04637)
Sequence (P04637 whole entry, looked up): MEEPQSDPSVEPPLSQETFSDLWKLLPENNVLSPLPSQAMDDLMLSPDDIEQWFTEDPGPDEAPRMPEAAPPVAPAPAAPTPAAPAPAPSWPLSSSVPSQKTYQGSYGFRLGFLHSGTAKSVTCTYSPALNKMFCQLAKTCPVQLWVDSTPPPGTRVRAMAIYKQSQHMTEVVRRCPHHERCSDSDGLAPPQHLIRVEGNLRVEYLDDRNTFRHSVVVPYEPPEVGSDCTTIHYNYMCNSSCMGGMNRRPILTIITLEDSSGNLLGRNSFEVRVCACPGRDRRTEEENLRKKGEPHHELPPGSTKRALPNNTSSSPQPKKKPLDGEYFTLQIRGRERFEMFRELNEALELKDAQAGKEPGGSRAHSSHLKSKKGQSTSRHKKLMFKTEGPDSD
Experiment: TOX21_p53_BLA_p4_ratio: Tox21 HCT-116 p53 Agonism Beta-lactamase Assay, Ratio, Phase 4 (AID 2283601)
Procedure, shortened: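 HCT116 cells carrying an inducible beta-lactamase reporter were plated at 4000 cells/well, rested 5 h, then exposed to compounds in DMSO (217-fold dilution) for 16 h at 37C. CCF4-AM substrate was loaded 2 h at room temperature; 460/530 nm emission ratio scored gain-of-signal versus DMSO.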
For `CSc1nc2cc(Oc3cccc(Cl)c3Cl)c(Cl)cc2[nH]1`, the AC50 was 20.5 µM (active). With `Cc1c(C)n(CCN(C)C)c2ccc(C(=O)OCCN(C)C)cc12` the AC50 was 40.2 µM (active). In the case of `C/C(=C(\CCOC(=O)c1ccccc1)SS/C(CCOC(=O)c1ccccc1)=C(/C)N(C=O)Cc1cnc(C)nc1N)N(C=O)Cc1cnc(C)nc1N`, the outcome is reported as “inactive”. In the case of `Cc1cc(N)c2ccccc2[n+]1CCCCCCCCCC[n+]1c(C)cc(N)c2ccccc21`, the outcome is reported as “inactive”. In the case of `NC(=O)NS(=O)(=O)c1ccc(N)cc1`, the outcome is reported as “inactive”. In the case of `C=C1CC[C@H](O)C/C1=C/C=C1\CCC[C@]2(C)[C@@H]([C@H](C)CCCC(C)(C)O)CC[C@@H]12`, the AC50 is reported as 18.6 µM (active). For `O=C1NCN(c2ccccc2)C12CCN(CCCC(c1ccc(F)cc1)c1ccc(F)cc1)CC2`, the AC50 was 26.7 µM (active). With `CCC(C)(C)c1ccc(CC(C)CN2C[C@@H](C)O[C@@H](C)C2)cc1` (stereo partly drawn) the outcome was “inactive”. In the case of `C=C(Nc1ccc(OCC)cc1)Nc1ccc(OCC)cc1`, the outcome is reported as “inactive”. With `Cc1ccc(O)c(O)c1` the outcome was “inactive”. For `COc1cc2c(cc1OC)C(=O)C(CC1CCN(Cc3ccccc3)CC1)C2` (stereo not drawn), the outcome was “inactive”. For `CC(C)(C)NCC(O)CSc1nc(-c2ccc(C(N)=O)s2)cs1` (stereo not drawn), the outcome was “inactive”. For `Oc1ccc(Cl)c2cccnc12`, the outcome was “inactive”. For `Cc1cc2nc(N)sc2cc1C`, the outcome was “inactive”. With `CCOc1ccc2nc3cc(N)ccc3c(N)c2c1` the AC50 was 32.4 µM (active). For `Cc1cc2c(C(C)C)c(O)c(O)c(C=O)c2c(O)c1-c1c(C)cc2c(C(C)C)c(O)c(O)c(C=O)c2c1O`, the AC50 was 33.2 µM (active). With `CC[C@@H](CO)NCCN[C@@H](CC)CO` the outcome was “inactive”. In the case of `CO[Si](CCCNc1ccccc1)(OC)OC`, the outcome is reported as “inactive”. With `CCCCCCCC[P+](CCCCCCCC)(CCCCCCCC)CCCCCCCC` the AC50 was 31.7 µM (active). With `Nc1cnn([C@@H]2O[C@H](CO)[C@@H](O)[C@H]2O)c(=O)n1` the AC50 was 1.34 µM (active). In the case of `O=C(O)c1cc(-c2ccccc2)nc2ccccc12`, the outcome is reported as “inactive”. For `CC(=O)OC(OC(C)=O)c1ccc([N+](=O)[O-])o1`, the outcome was “inactive”. In the case of `O=[N+]([O-])c1ccc(O)c2ncccc12`, the outcome is reported as “inactive”. For `COC(=O)C1=C(C)NC(C)=C(C(=O)OCCCN2CCC(c3ccccc3)(c3ccccc3)CC2)C1c1cccc([N+](=O)[O-])c1` (stereo not drawn), the AC50 was 42.8 µM (active). In the case of `CCCOc1ccccc1-c1nc2n[nH]nc2c(=O)[nH]1`, the outcome is reported as “inactive”. With `Cn1c(O)c(N=NC(N)=S)c2ccccc21` the outcome was “inactive”. In the case of `CCC(=O)O[C@]1(C(=O)SCF)[C@H](C)C[C@H]2[C@@H]3C[C@H](F)C4=CC(=O)C=C[C@]4(C)[C@@]3(F)[C@@H](O)C[C@@]21C`, the outcome is reported as “inactive”. In the case of `C[C@@H](NCCCc1cccc(C(F)(F)F)c1)c1cccc2ccccc12`, the AC50 is reported as 25.1 µM (active). With `OCCN1CCN(CCCN2c3ccccc3Sc3ccc(Cl)cc32)CC1` the outcome was “inactive”. With `CCCCCCCCCCCCCC[N+](C)(C)Cc1ccccc1` the AC50 was 43.7 µM (active). For `CN1C(=O)OC(C)(C)C1=O`, the outcome was “inactive”. For `Cc1ccc(-n2nc(C(C)(C)C)cc2NC(=O)Nc2ccc(OCCN3CCOCC3)c3ccccc23)cc1`, the outcome was “inactive”. For `CN(Cc1cc(Br)cc(Br)c1N)C1CCCCC1`, the outcome was “inactive”. In the case of `COc1c(Br)cc(Br)c(C)c1Br`, the outcome is reported as “inactive”. For `Nc1nc(Cl)nc2c1ncn2[C@@H]1O[C@H](CO)[C@@H](O)[C@@H]1F`, the AC50 was 0.155 µM (active). For `NC(=O)C(=O)NN=Cc1ccc([N+](=O)[O-])o1`, the AC50 was 41.8 µM (active). With `CCCCN(CCCC)c1ccc(C(=O)c2ccccc2C(=O)O)c(O)c1` the AC50 was 45.5 µM (active). With `Nc1[nH]c(=O)ncc1F` the outcome was “inactive”. With `Clc1ccc(COC(Cn2ccnc2)c2ccc(Cl)cc2Cl)c(Cl)c1` (stereo not drawn) the outcome was “inactive”.
